This is part of a sample that, as a whole, favours compounds with a hit. Of some 83,000 tested, about 20% had one in any assay.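 A percent growth of 40 corresponds to 60% growth inhibition; 0 means no net growth; -100 means all cells died. Active threshold: below 10.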 Values without a mark were called inactive. The source made the active and inactive calls.
System: HL-60(TB) leukemia
Assay: NCI-60 one-dose screen, 48 h (100 = growth as untreated, 0 = no growth, -100 = all killed)
Settings: 10 µM unless noted

Row | Structure (SMILES) | growth
1 | O=C(Cn1nc(-c2ccccc2)ccc1=O)NNC(=S)NC1CCCCC1 | 94.8%
2 | COc1ccc(/C=C/C(=O)c2ccc(OC)c(S(N)(=O)=O)c2)c(C(F)(F)F)c1 | 3.73% (active)
3 | O=C(N1c2ccccc2Sc2ccccc21)n1ccc2cccnc21 | 25.2%
4 | CC(=O)Nc1ccc(-c2cn(-c3cccc(C(=O)Nc4ccc(F)c(C(F)(F)F)c4)c3)nn2)cn1 | 62.8%
5 | O=c1oc2ccccc2cc1-c1csc(N=Nc2c(O)[nH]c3ccc(Cl)cc23)n1 | 99.1%
6 | CC1(c2ccccc2)NC(=O)N(CC(=O)Nc2ccc(C(=O)/C=C/c3ccc(Br)cc3)cc2)C1=O (centres undefined) | 20.8%
7 | CCN(CC)c1ccc(/C=N/Nc2nc(-c3ccc(Br)cc3)cs2)c(O)c1 | 35.6%
8 | O=C(NC(=S)N1CCN(c2ncnc3c2cnn3-c2ccccc2)CC1)c1ccc(Cl)cc1 | 95.5%
9 | CN(CCF)c1ccc(/C=C/C(=O)c2ccc(N)cc2O)cc1 | 58%
10 | Cc1ccc2nc(COc3ccc(C(=O)NNC(=S)NCCc4ccccc4)cc3)[nH]c2c1 | 99.7%
11 | Cc1ccc(C(=O)Nc2cccc(C(=O)NC(=S)Nc3ccc(S(N)(=O)=O)cc3)c2)cc1 | 84.7%
12 | COc1ccc(-n2c(SCC(=O)NNS(=O)(=O)c3ccccc3)nc3ccc(Cl)cc3c2=O)cc1 | 107%
13 | COc1ccc2nc(Cl)c(-c3cc(-c4ccccc4)nc(N)n3)cc2c1 | -37.5% (active)
14 | C=C1CC[C@@H]2[C@]3(C)COC(c4ccco4)O[C@@H]3CC[C@@]2(C)[C@@H]1C/C=C1/C(=O)OCC1OC(C)=O (some centres undefined) | -5.13% (active)

Source: PubChem BioAssay (NCI)
